Source: PubChem BioAssay (NCI)
This is part of a sample that, as a whole, favours compounds with a hit. Of some 83,000 tested, about 20% had one in any assay.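 In brief: 96-well plates, 48 h treatment, single concentration, percent growth endpoint.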 Values without a mark were called inactive. Active and inactive are the calls of the source. Rule for the calls: active = growth percent below 10; inactive = the rest.

Assays:
Assay in all cases: NCI-60 one-dose screen, 48 h (100 = growth as untreated, 0 = no growth, -100 = all killed)
Conditions in all cases: 10 µM unless noted
DU-145 prostate = system: DU-145 prostate
K-562 leukemia = system: K-562 leukemia
MALME-3M melanoma = system: MALME-3M melanoma
MDA-MB-231 breast = system: MDA-MB-231 breast
RXF 393 renal = system: RXF 393 renal
SF-268 CNS = system: SF-268 CNS
SF-295 CNS = system: SF-295 CNS
SF-539 CNS = system: SF-539 CNS
M14 melanoma = system: M14 melanoma
HCT-15 colon = system: HCT-15 colon
HT29 colon = system: HT29 colon
SNB-75 CNS = system: SNB-75 CNS
SNB-19 CNS = system: SNB-19 CNS
U251 CNS = system: U251 CNS
PC-3 prostate = system: PC-3 prostate
SK-MEL-5 melanoma = system: SK-MEL-5 melanoma
UACC-62 melanoma = system: UACC-62 melanoma
LOX IMVI melanoma = system: LOX IMVI melanoma
SK-MEL-28 melanoma = system: SK-MEL-28 melanoma

| Compound | growth (DU-145 prostate) | growth (K-562 leukemia) | growth (MALME-3M melanoma) | growth (MDA-MB-231 breast) | growth (RXF 393 renal) | growth (SF-268 CNS) | growth (SF-295 CNS) | growth (SF-539 CNS) | growth (M14 melanoma) | growth (HCT-15 colon) | growth (HT29 colon) | growth (SNB-75 CNS) | growth (SNB-19 CNS) | growth (U251 CNS) | growth (PC-3 prostate) | growth (SK-MEL-5 melanoma) | growth (UACC-62 melanoma) | growth (LOX IMVI melanoma) | growth (SK-MEL-28 melanoma) |
| --- | --- | --- | --- | --- | --- | --- | --- | --- | --- | --- | --- | --- | --- | --- | --- | --- | --- | --- | --- |
| N#Cc1cc2[nH]c3ccc(OC(F)(F)F)cc3c2oc1=O | 99.4% | 28.8% | 79.6% | 84.6% | 76.8% | 75.5% | 80.3% | 90% | 68.4% | 58.8% | 79.6% | 53.6% | 93.6% | 73.2% | 60.3% | 70.8% | 88.9% | 74.5% | 93% |
| COc1cc(C2CC(c3ccc(Cl)cc3)=NN2c2ccc(Cl)cc2)cc(OC)c1OC (configuration not stated) | 106% | 93.8% | 92% | 79.8% | 89.6% | 90.6% | 95.3% | 93.9% | 90.3% | 91.2% | 94.7% | 58.7% | 88.1% | 85.1% | 64.1% | 97.9% | 77% | 99.8% | 96.1% |
| O=C(Cn1c(=O)ccn(CCCCCCCCOc2ccc(Br)cc2)c1=O)Nc1ccc(Oc2ccc(Cl)cc2)cc1 | 73.7% | 40.5% | 69.8% | 66.6% | 79.8% | 71.1% | 52.9% | 61.9% | 70.1% | 80.4% | 66% | 70.8% | 78.7% | 74.1% | 44.6% | 28.7% | 36.1% | 51.1% | 72.8% |
| CC(C)=CCc1cc2c(cc1O)C1=C(C(=O)C3=C(NCCS3(=O)=O)C1=O)C(C=C(C)C)O2 (configuration not stated) | 41.2% | 8.83% (active) | -42.9% (active) | 12.1% | 57.2% | 0.726% (active) | 91.7% | 20% | 3.7% (active) | 39.8% | 47.9% | 71.4% | 31.7% | 1.89% (active) | 16.4% | 5.34% (active) | 28.2% | 4.56% (active) | 24.3% |
| C=CC(=O)N(C)[C@H]1C[C@H]2OC(C)(C1OC)n1c3ccccc3c3c4c(c5c6ccccc6n2c5c31)C(=O)NC4 (some centres not stated) | 28.7% | 4.26% (active) | -46.7% (active) | 7.42% (active) | -90.1% (active) | 6.45% (active) | -27% (active) | -49.1% (active) | -1.74% (active) | -46.5% (active) | 3.17% (active) | -16.8% (active) | -1.51% (active) | -35.8% (active) | 17.5% | -94.3% (active) | -28.1% (active) | -55.6% (active) | 5.52% (active) |
| COc1cc(-c2cc(-c3ccc(Nc4ccnc5cc(Cl)ccc45)cc3)nc(N3CCOCC3)n2)cc(OC)c1OC | 4.95% (active) | 7.37% (active) | -22.4% (active) | -15.4% (active) | -8.41% (active) | 11.2% | 6.95% (active) | 32.9% | -22.2% (active) | -29.8% (active) | -21.8% (active) | -25.3% (active) | 28.8% | -57.1% (active) | -5.02% (active) | 28% | 70.1% | 4.79% (active) | 7.13% (active) |
| COc1cc(-c2nc(C(=O)Nc3ccc(C)cc3)nn2-c2ccc(F)c(F)c2)cc(OC)c1OC | 100% | 101% | 89% | 96.1% | 116% | 89.2% | 94% | 107% | 94.6% | 94.7% | 75.5% | 84.9% | 104% | 100% | 96.7% | 95.8% | 105% | 99% | 108% |
| Cc1cc(N2CCOCC2)nc(N(CCNc2ccnc3cc(Cl)ccc23)Cc2cccs2)n1 | 42% | 2.63% (active) | -18.4% (active) | -0.994% (active) | -46.5% (active) | 43.8% | -54% (active) | -65.7% (active) | 3% (active) | 17.8% | -43.1% (active) | -18.1% (active) | 56.5% | – | 24.4% | -4.8% (active) | -24.6% (active) | -72.1% (active) | 11.6% |
| COC(=O)C1=C(C(=O)OC)C23C=C(C)C1C2=C(C)C1(CC1)[C@@](C)(O)C3=O (some centres not stated) | 2.57% (active) | 81% | -44.4% (active) | 9.08% (active) | -64.4% (active) | 7.19% (active) | -4% (active) | -39.6% (active) | -43.1% (active) | 6.97% (active) | -0.501% (active) | -56.5% (active) | 7.17% (active) | – | 11.5% | -75.7% (active) | -45.2% (active) | -14.3% (active) | -22.5% (active) |
| ClCc1ccc(-c2ccc(Cn3cnc4nc(Cl)nc(Cl)c43)cc2)cc1 | -50% (active) | -14.4% (active) | -32.8% (active) | -21.4% (active) | – | 1.27% (active) | -62.5% (active) | -45% (active) | 13.1% | -5.13% (active) | -8.13% (active) | -2.49% (active) | 6.84% (active) | -69.9% (active) | -9.15% (active) | -85.1% (active) | -20.5% (active) | -82.6% (active) | 1.02% (active) |
| CCCCCCCCCCCC[n+]1ccccc1 | 16% | 6.1% (active) | 0.501% (active) | -2.58% (active) | – | 11.5% | -36.5% (active) | -2.41% (active) | -41.3% (active) | 39.4% | 1.53% (active) | 0.831% (active) | 8.57% (active) | -0.664% (active) | -38.2% (active) | -95.3% (active) | -41.9% (active) | -40.9% (active) | 21.4% |
| CO/C=C/C(=O)c1cc2cnc3c(=N)cc(NC(=O)C(C)C)c([nH]1)c23 | 4.45% (active) | 3.9% (active) | -77.5% (active) | -31% (active) | – | -47.4% (active) | -51.6% (active) | -57% (active) | -61.3% (active) | -26.8% (active) | -21.5% (active) | -11.8% (active) | -29.8% (active) | -74.3% (active) | -21.6% (active) | -96.9% (active) | -53.8% (active) | -73.9% (active) | -44.8% (active) |
| COc1ccc2c(CCCC(c3ccccc3)c3ccccc3)c3[n+](cc2c1OC)CCc1cc2c(cc1-3)OCO2 | -13.4% (active) | -15.4% (active) | -66.7% (active) | -63.4% (active) | – | -58% (active) | -32.2% (active) | -38.1% (active) | -67.5% (active) | 13.2% | -2.94% (active) | -19.1% (active) | -16.4% (active) | -76.2% (active) | -68.8% (active) | -100% (active) | -71.7% (active) | -100% (active) | -78.7% (active) |
| CC(C)n1c(NCCc2ccc(O)c(O)c2)nc2c1c(=O)n(C)c(=O)n2C | 102% | 97.1% | 97.9% | 92.2% | – | 94.2% | 106% | 104% | 98.8% | 98.8% | 98.1% | 80.2% | 101% | 97.5% | 89.3% | 92.8% | 94.4% | 95.2% | 102% |
| C=C1C(=O)O[C@H]2[C@H]1CC/C(CNC(=O)c1cc3cc(OC)ccc3[nH]1)=C\CC[C@@]1(C)O[C@@H]21 | -92% (active) | -3.44% (active) | -61.6% (active) | -55.5% (active) | – | -39.3% (active) | 37.6% | -60.6% (active) | -42.4% (active) | -78.4% (active) | -70.9% (active) | 51.4% | 44% | 14.5% | -52.5% (active) | -39.2% (active) | -66.1% (active) | -93.5% (active) | -59.3% (active) |
| Cc1cc(O)c2c(c1)C1OC(=O)CCCCCN1C1=C2C(=O)c2cccc(OC3CC(O)C(O)C(C)O3)c2C1=O (configuration not stated) | 57.2% | 28.3% | 40.6% | 32.7% | – | 90.8% | 93.9% | 83.5% | 66.6% | 46.1% | 93.7% | 117% | 97.1% | 63.1% | 87.2% | 86.9% | 89.5% | 34.3% | 75.8% |
| CCCCCCC1(/C=N/NC(N)=O)NC(=O)NC1=O (configuration not stated) | 107% | 102% | 103% | 110% | – | 99.3% | 98.1% | 96.3% | 97.3% | 98.3% | 76.9% | 82.2% | 105% | 94.3% | 91.8% | 96.9% | 99% | 97.4% | – |
